PLK1 PBD inh – blocks phosphopeptide binding to human PLK1 polo-box domain | P53350 | Plk1 PBD binding of FITC phosphopeptide, fluorescence polarization | Potency, µM, hits mostly inhibitors | actives 2.8% (n = 360,000) | AID 720504; note: series mostly up to about 57 µM; nearly all actives have a fitted effect of over 65% in size
Sfp inh – inhibitors of Bacillus subtilis Sfp phosphopantetheinyl transferase; AID 1490; Q9F4F7; actives 3.5% (n = 310,000); Biochemical Sfp PPTase activity, qHTS; Potency, µM, actives largely listed as inhibitors;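 note: the enzyme is Sfp with the accession as filed and its product quenches rhodamine fluorescence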
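Compounds were incubated with enzyme (final 15 nM) for 15 min at room temperature before substrate addition started the reaction. Fluorescence at 525 nm excitation, 598 nm emission was recorded immediately and after 30 minutes.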
G9a inh – G9a (human) methyltransferase inhibition. G9a H3K9 monomethylation, AlphaScreen, 2 h. Potency, µM (series often up to 102 µM), usual class: inhibitors. actives 8.8% (n = 350,000); note: nearly all actives have a fitted effect of over 75% in size
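Step 1: enzyme (final 20 nM) with compound, 15 min RT. Step 2: substrate peptide 500 nM and SAM 20 uM, 2 h RT. Step 3: anti-H3K9me1 antibody and AlphaScreen beads, 10 min, then plate read.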
JMJD2A Tudor – inhibitors of human JMJD2A Tudor domain. O75164. AlphaScreen JMJD2A-Tudor / H3K4me3 peptide binding. Potency, µM (highest dose often 114 µM), most hits filed as inhibitors. actives 4.4% (n = 390,000). AID 504339; note: nearly all actives have a fitted effect of over 50% in size
Target sequence (O75164 whole entry, looked up, the tested form may be a part): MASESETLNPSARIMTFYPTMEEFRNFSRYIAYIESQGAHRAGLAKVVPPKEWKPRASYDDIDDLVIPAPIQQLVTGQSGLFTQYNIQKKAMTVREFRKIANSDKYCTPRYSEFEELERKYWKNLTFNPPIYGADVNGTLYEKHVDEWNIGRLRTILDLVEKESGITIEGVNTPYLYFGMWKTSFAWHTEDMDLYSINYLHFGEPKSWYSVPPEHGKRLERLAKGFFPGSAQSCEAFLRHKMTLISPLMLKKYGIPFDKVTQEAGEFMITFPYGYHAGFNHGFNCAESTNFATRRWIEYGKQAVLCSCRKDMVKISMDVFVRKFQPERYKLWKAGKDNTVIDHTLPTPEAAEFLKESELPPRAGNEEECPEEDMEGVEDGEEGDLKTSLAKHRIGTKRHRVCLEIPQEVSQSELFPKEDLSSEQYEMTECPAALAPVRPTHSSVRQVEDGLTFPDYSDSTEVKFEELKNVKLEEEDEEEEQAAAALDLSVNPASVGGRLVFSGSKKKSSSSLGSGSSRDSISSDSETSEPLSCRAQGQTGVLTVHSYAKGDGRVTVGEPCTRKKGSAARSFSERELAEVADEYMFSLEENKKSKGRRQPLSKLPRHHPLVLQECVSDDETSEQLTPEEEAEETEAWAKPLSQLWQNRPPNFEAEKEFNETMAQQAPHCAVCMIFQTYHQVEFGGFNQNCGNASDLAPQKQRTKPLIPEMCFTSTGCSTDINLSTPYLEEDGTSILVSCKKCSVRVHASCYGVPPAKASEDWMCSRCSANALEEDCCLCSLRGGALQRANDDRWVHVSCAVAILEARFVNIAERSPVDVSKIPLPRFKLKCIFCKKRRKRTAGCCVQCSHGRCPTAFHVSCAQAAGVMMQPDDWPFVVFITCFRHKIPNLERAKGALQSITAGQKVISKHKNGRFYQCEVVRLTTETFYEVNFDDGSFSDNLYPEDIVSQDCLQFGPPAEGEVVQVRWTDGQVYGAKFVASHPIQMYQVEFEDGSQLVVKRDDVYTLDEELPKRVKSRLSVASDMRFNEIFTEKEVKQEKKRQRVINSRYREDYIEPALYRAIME
BAZ2B inh – blocks human BAZ2B | Q9UIF8 | AlphaScreen BAZ2B-H3K14Ac peptide displacement | Potency, µM (highest dose often 114 µM), hits mostly inhibitors | actives 4.4% (n = 360,000); note: nearly all actives have a fitted effect of over 60% in size
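Compounds, titrated to a top concentration of 110 uM, were incubated 30 min at room temperature with preformed BAZ2B/acetyl-K14 H3 peptide complex (50 nM each). Proximity signal was measured by AlphaScreen after 20 min with beads.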
HP1b chromo inh – inhibitors of HP1-beta chromodomain binding to methylated histone tails; AlphaScreen HP1-beta / biotin-H3K9me3 peptide binding; Potency, µM (highest dose often 114 µM), hits mostly inhibitors; actives 0.56% (n = 390,000); AID 540317; note: nearly all actives have a fitted effect of over 70% in size
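AlphaScreen: HP1-beta (50 nM) preformed 30 min with biotin-H3(1-18)K9me3 peptide (50 nM) in PBS pH 7.4, 0.01% Tween-20. Compound added for 30 min at RT, then streptavidin donor/nickel chelate acceptor beads (10 ug/mL) for 30 min.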
Large screens that a line does not name were inactive. Sampled rows, rich in hits. Any-hit rate of the full collection: about 12%. Calls come from the whole dose curve; as a rule, active = well fitted curve in the direction sought with a large enough effect; inconclusive = small, poorly fitted or top-dose-only effect, or another doubt; inactive = no such curve, though single readings can be large; an effect the other way counts as inactive or inconclusive.

NC(=O)c1cc(-c2csc(-c3cccnc3)n2)ccc1O	Sfp inh inconclusive, G9a inh 32µM
Cc1ccc(Cl)cc1NC(=O)Cn1c(=O)n(C(C)C)c(=O)c2oc3ccccc3c21	none (no result: PLK1 PBD inh, Sfp inh)
CCn1c(-c2cc(Br)cc(OC)c2O)nc2cc(S(=O)(=O)N(C)C)ccc21	G9a inh 45µM
CCCc1ccc(OC(C)C(=O)Nc2sc3c(c2C(=O)OC)CCCCC3)cc1 (stereo not given)	G9a inh 7.9µM, HP1b chromo inh inconclusive (no result: PLK1 PBD inh, Sfp inh)
CCC(C)N(C(=O)CSc1ncnc2sccc12)C1CCS(=O)(=O)C1 (stereo not given)	none (no result: Sfp inh)
Cc1cc(C)cc(NC(=O)C(OC(=O)C2=COCCO2)c2ccccc2)c1 (stereo not given)	G9a inh 25µM
CC(C)c1nnc(NC(=O)CS(=O)(=O)Cc2ccccc2)s1	PLK1 PBD inh 27µM, BAZ2B inh inconclusive (no result: G9a inh)
O=C(O)c1ccccc1Nc1ccc([N+](=O)[O-])cc1	G9a inh inconclusive
CCn1c(=O)cc(SCC(=O)NCc2ccccn2)c2ccccc21	none
Cc1cc(C)c(C)c(S(=O)(=O)N2C(=S)NC(=O)C2C(C)C)c1C (stereo not given)	PLK1 PBD inh 27µM, G9a inh inconclusive, HP1b chromo inh inconclusive
Brc1ccc(CSc2nccn2-c2ccccc2)cc1	G9a inh 45µM, JMJD2A Tudor 56µM, BAZ2B inh 40µM, HP1b chromo inh inconclusive
CCOc1cc(/C=N/Nc2nc(=O)[nH]nc2C)ccc1O	Sfp inh 70.8µM, JMJD2A Tudor inconclusive
COC(=O)N/N=C\c1c(C)[nH]n(-c2ccccc2)c1=O	G9a inh 1.8µM, JMJD2A Tudor inconclusive, BAZ2B inh inconclusive
COc1ccc(Nc2nc(-c3ccccc3)c3cc(Br)ccc3n2)cc1	G9a inh 13µM, JMJD2A Tudor inconclusive, BAZ2B inh inconclusive (no result: PLK1 PBD inh, Sfp inh)
COc1cccc(C(=O)NC(=S)Nc2cccnc2)c1	G9a inh inconclusive, JMJD2A Tudor inconclusive
OC[C@@H]1O[C@@H](Oc2ccc(O)cc2)[C@H](O)[C@@H](O)[C@@H]1O	none (no result: PLK1 PBD inh, G9a inh, JMJD2A Tudor, BAZ2B inh, HP1b chromo inh)
CC1Cc2ccccc2N1C(=O)CSc1nncn1C (stereo not given)	none
O=C(O)C1CCC(C(=O)O)O1 (stereo not given)	JMJD2A Tudor 45µM (no result: Sfp inh, G9a inh, BAZ2B inh)
S=C(Nc1cc(Cl)ccc1Cl)Nn1cnnc1	PLK1 PBD inh 21µM, Sfp inh 18µM, G9a inh 7.9µM
CN(C(=O)CSc1nnc(-c2ccccc2)o1)c1c(N)n(Cc2ccccc2)c(=O)[nH]c1=O	none
Cc1ccc(C)c(NC(=S)NCc2ccc3[nH]c4c(c3c2)CCCC4)c1	G9a inh 40µM, JMJD2A Tudor 50µM, BAZ2B inh 32µM, HP1b chromo inh inconclusive
Cc1ccc(Cl)cc1N(C)C(=O)c1cnc(N2CCOCC2)c2ccccc12	none (no result: PLK1 PBD inh, Sfp inh)
CC1=C(C(=O)Nc2cccc(C(F)(F)F)c2)C(c2ccccn2)n2ncnc2N1 (stereo not given)	G9a inh 20µM, JMJD2A Tudor 50µM, BAZ2B inh inconclusive (no result: PLK1 PBD inh, Sfp inh)
Nc1ccccc1SC1CC(=O)N(Cc2ccccc2)C1=O (stereo not given)	PLK1 PBD inh inconclusive
COc1ccccc1C(=O)Nc1ccc(N2CCN(Cc3ccccc3)CC2)cc1	G9a inh inconclusive, JMJD2A Tudor inconclusive, BAZ2B inh 44.7µM, HP1b chromo inh inconclusive
Cc1ccccc1CN1C(=O)c2ccccc2Sc2ccc(C(=O)NCc3ccccc3)cc21	none (no result: PLK1 PBD inh, Sfp inh)
Cc1nn(C)cc1-c1csc(N)n1	none
C=CCc1ccc(OCCCCNC2CCCC2)c(OC)c1	G9a inh 13µM, JMJD2A Tudor inconclusive, BAZ2B inh 56µM, HP1b chromo inh inconclusive
Cc1ccc(NCC(=O)N=Nc2c(O)[nH]c3ccc([N+](=O)[O-])cc23)cc1	none (no result: G9a inh)
O=C(CNC(=O)c1cccc(F)c1)OCC(=O)N1CCCCC1	G9a inh 16µM
CCc1ccccc1NC(=O)CSc1nc2c(c(=O)[nH]1)CN(Cc1ccccc1OC)CC2	G9a inh inconclusive (no result: PLK1 PBD inh, Sfp inh)
CC1CN(CCCCOc2ccc(F)cc2)CC(C)O1 (stereo not given)	G9a inh 10µM, JMJD2A Tudor inconclusive, BAZ2B inh 50µM, HP1b chromo inh 50µM
COc1ccccc1Nc1nc(N)nc(CN2CCCCC2)n1	G9a inh inconclusive
O=C(Nc1cccc2cccnc12)c1ccccc1[N+](=O)[O-]	none (no result: PLK1 PBD inh, Sfp inh)
CC[C@H](C)[C@@H](NC(=O)O[C@@H]1Cc2cc(OC)ccc2O[C@H]1c1cccc(OC)c1)C(=O)OC	none (no result: PLK1 PBD inh, G9a inh, JMJD2A Tudor, BAZ2B inh, HP1b chromo inh)
CCOc1cc(N2CCOCC2)c(OCC)cc1NC(=O)c1cc(C)cc(C)c1	G9a inh inconclusive
CN(C)CCCN(C(=O)c1sc2ccccc2c1Cl)c1nc2c(F)cccc2s1	Sfp inh 50µM, G9a inh 25µM, JMJD2A Tudor inconclusive
CCc1nn2c(=O)cc(COC(=O)c3cccc(NC(=O)COc4ccccc4)c3)nc2s1	none (no result: PLK1 PBD inh, Sfp inh)
c1csc(CNc2nc(-c3ccc4c(c3)OCO4)nc3ccccc23)c1	none (no result: PLK1 PBD inh, JMJD2A Tudor, BAZ2B inh, HP1b chromo inh)
CCOC(=O)CSC1=NC(=O)/C(=C/c2ccc(OC)cc2)S1	PLK1 PBD inh 2.7µM, Sfp inh 18µM, G9a inh 7.1µM
CN(CC(=O)Nc1ccc(Cl)cc1)C(=O)CNC(=O)Cc1cccc2ccccc12	BAZ2B inh inconclusive (no result: Sfp inh)
COc1ccc2nc(N(CCN(C)C)C(=O)/C=C/c3cccs3)sc2c1	G9a inh 14µM (no result: BAZ2B inh)
CCCCc1c(CCC)c(=N)c2ccccc2n1C	JMJD2A Tudor 89µM
O=C(CCN1CCc2ccccc2C1)c1ccc2c(c1)OCCO2	PLK1 PBD inh 24µM, Sfp inh 45µM, G9a inh 8.9µM
Cc1cc(NC(=O)C2CCCCC2)ncc1NC(=O)c1ccccn1	BAZ2B inh inconclusive (no result: G9a inh)
O=C(c1ccco1)[C@@H]1[C@@H]2C(=O)N(c3ccc(Br)cc3)C(=O)[C@@H]2C2c3ccccc3C=CN21 (stereo not given in full)	PLK1 PBD inh inconclusive, JMJD2A Tudor inconclusive, BAZ2B inh inconclusive
CCCCSCCCNC(=O)C1CCC(CNS(=O)(=O)c2c(C)cc(C)cc2C)CC1 (stereo not given)	none (no result: PLK1 PBD inh, Sfp inh)
CCOC(=O)c1cc(-c2ccc(OC)cc2)n(CCC(=O)NC2CCN(Cc3ccccc3)CC2)c1C	G9a inh inconclusive, JMJD2A Tudor inconclusive, BAZ2B inh 40µM
COc1cc(C(=O)NCCNc2nc3ccc(C)cc3cc2C#N)cc(OC)c1OC	none
Cc1cc(=O)n(CCCO)c(O)c1C#N	G9a inh 45µM

Screening results (PubChem)
